Results reported in PubChem BioAssay AID602399 (Sanford-Burnham Center for Chemical Genomics, 2012).
The whole screen tested about 360,000 compounds, of which about 2,800 (0.78%) were called active. Rule as the data show it: active = inhibition above about 26%; inactive = the rest. The sample as a whole holds a higher share of actives than the screen did.

Test system: Nicotinate-nucleotide adenylyltransferase NadD (Staphylococcus aureus N315)
Assay: S. aureus NadD enzyme activity blockers – biochemical, colorimetric, uHTS, primary screen (AID 602399)
Conditions: purified NadD enzyme, colorimetric absorbance read-out; at 20 µM; active compounds read high

**Q.** `CCC(NC(=O)c1cc(COc2ccc(F)c(F)c2)on1)c1ccncc1` (stereo not drawn) was tested. Which inhibition did it give?
**A.** Its inhibition is 48.1% (active).

**Q.** Which inhibition does the source give for `CC(=O)c1ccc(N2C(=NC(=O)C(C)C)SC3CS(=O)(=O)CC32)cc1` (stereo not drawn) here?
**A.** The inhibition was -3.55% (inactive).

**Q.** Which inhibition does the source give for `CCc1ccc(-n2c(=S)sc3c(=O)n(-c4ccccc4OC)c(=S)[nH]c32)cc1` here?
**A.** Its inhibition is 26.4% (active).

**Q.** For `Cc1ccc(S(=O)(=O)N/N=C\c2cc3c(cc2[N+](=O)[O-])OCO3)cc1`, which inhibition is on record?
**A.** The inhibition was -4.98% (inactive).

**Q.** How did the inhibition turn out when `O=c1[nH]c(CCl)nc2cc(-c3ccc(Cl)cc3)sc12` was run?
**A.** The inhibition was 1.98% (inactive).

**Q.** With `O=C(NCC1CCCCC1)NCC1CCCCC1` as the molecule, how does the inhibition read?
**A.** Its inhibition is 2.72% (inactive).

**Q.** Which inhibition does the source give for `Cc1noc(C)c1S(=O)(=O)Nc1ccc(C(=O)N2CCN(c3ccc(F)cc3)CC2)cc1` here?
**A.** The inhibition was 10.7% (inactive).

**Q.** How did the inhibition turn out when `COc1ccc2c(c1OC)C(=O)N(c1ncn[nH]1)C2` was run?
**A.** The inhibition was 0.954% (inactive).

**Q.** For `O=C(COc1ccc([N+](=O)[O-])cc1)Nc1ccc(N2CCCC2)cc1`, which inhibition is on record?
**A.** The inhibition was 42.4% (active).

**Q.** How did the inhibition turn out when `Cc1cccc(CCNS(=O)(=O)c2ccc3c(c2)NC(=O)CO3)c1` was run?
**A.** Its inhibition is -0.563% (inactive).

**Q.** Which inhibition does the source give for `Clc1ccc(C2=CSC3=Nc4cccc5cccc(c45)N23)cc1` here?
**A.** The inhibition was 46.9% (active).

**Q.** With `Cc1cccc(C)c1NC(=O)C1(C)c2cccc[n+]2CC(=O)N1Cc1cccs1` (stereo not drawn) as the molecule, how does the inhibition read?
**A.** Its inhibition is 6.36% (inactive).

**Q.** How did the inhibition turn out when `O=C(NCC(O)c1nc2ccccc2[nH]1)c1ccc(Br)cc1` (stereo not drawn) was run?
**A.** Its inhibition is -3.28% (inactive).

**Q.** With `C/C(=N\NC(=O)OC(C)(C)C)c1ccc[nH]1` as the molecule, how does the inhibition read?
**A.** The inhibition was -6.93% (inactive).

**Q.** Which inhibition does the source give for `Cc1cccn2c(=O)c3cc(C#N)c(=NC(=O)c4cccnc4)n(CC4CCCO4)c3nc12` (stereo not drawn) here?
**A.** Its inhibition is 0.191% (inactive).

**Q.** `Cc1cc(C(=O)NNS(=O)(=O)c2ccccc2C(F)(F)F)nn1C(C)(C)C` was tested. Which inhibition did it give?
**A.** The inhibition was -0.0808% (inactive).

**Q.** `CCCc1cc(=S)n2c([nH]c3ccccc32)c1C#N` was tested. Which inhibition did it give?
**A.** Its inhibition is 11.9% (inactive).

**Q.** With `CC(=O)c1cccc(OCc2cc(C(=O)NC(C)Cc3cccnc3)no2)c1` (stereo not drawn) as the molecule, how does the inhibition read?
**A.** The inhibition was -5.35% (inactive).

**Q.** Which inhibition does the source give for `O=C(OCc1nnc(-c2ccccc2)o1)c1cc(=O)[nH]c2ccccc12` here?
**A.** Its inhibition is -0.542% (inactive).

**Q.** With `O=[N+]([O-])c1ccc(Oc2ccc(F)cc2Br)c2ccncc12` as the molecule, how does the inhibition read?
**A.** The inhibition was 4.81% (inactive).

**Q.** With `COCCCn1c(C(=O)NC2CCCCC2)cc2c(=O)n3cccc(C)c3nc21` as the molecule, how does the inhibition read?
**A.** The inhibition was 2.49% (inactive).

**Q.** With `CN1/C(=c2/s/c(=C3/C(=O)N(c4ccccc4)NC3=Nc3ccccc3)n(C)c2=O)C(C)(C)c2ccccc21` as the molecule, how does the inhibition read?
**A.** Its inhibition is 57.3% (active).

**Q.** Which inhibition does the source give for `CCOC(=O)N1CCC(Nc2c(NCCN3CCN(c4cccc(Cl)c4)CC3)c(=O)c2=O)CC1` here?
**A.** The inhibition was -3.05% (inactive).

**Q.** With `COc1ccccc1-n1c(=S)[nH]c2c(sc(=S)n2-c2ccc(C)cc2C)c1=O` as the molecule, how does the inhibition read?
**A.** The inhibition was 26.4% (active).

**Q.** With `COc1ccc(N2CCN(C(=O)CNC(=O)c3ccc(C(C)(C)C)cc3)CC2)cc1` as the molecule, how does the inhibition read?
**A.** Its inhibition is -1.98% (inactive).

**Q.** How did the inhibition turn out when `Cn1c2c(c(=O)n(C)c1=O)[C@@H]1c3c(ccc4ccccc34)OC[C@@H]1CO2` was run?
**A.** Its inhibition is 1.89% (inactive).

**Q.** For `O=C(c1ccc(CS(=O)(=O)c2ccccc2)o1)N1CCN(c2ccccc2)CC1`, which inhibition is on record?
**A.** The inhibition was 1.5% (inactive).

**Q.** `O=C(O)CCCC(=O)N1N=C(c2ccco2)CC1c1ccco1` (stereo not drawn) was tested. Which inhibition did it give?
**A.** The inhibition was 2.35% (inactive).

**Q.** How did the inhibition turn out when `COC(=O)c1sccc1NC(=O)CSc1ccccc1NS(=O)(=O)c1cc(Cl)ccc1Cl` was run?
**A.** Its inhibition is 8.33% (inactive).

**Q.** For `Cc1ccc2cccc(O)c2[n+]1[O-]`, which inhibition is on record?
**A.** Its inhibition is -2.68% (inactive).

**Q.** `COc1cccc2c1C(=O)c1c(O)c3c(c(O)c1C2=O)CC(O)(C(C)=NNC(=O)c1ccc(Cl)c(Cl)c1)CC3OC1CC(N)C(O)C(C)O1` (stereo not drawn) was tested. Which inhibition did it give?
**A.** The inhibition was 38.5% (active).

**Q.** For `O=C(COC(=O)c1cc(=O)[nH]c2ccccc12)NCc1cccc(Cl)c1`, which inhibition is on record?
**A.** Its inhibition is 0% (inactive).

**Q.** Which inhibition does the source give for `C[C@@H]1CN([C@@H](C)CO)C(=O)c2cccc(NS(=O)(=O)c3ccc(F)cc3)c2O[C@H]1CN(C)C(=O)NC1CCCCC1` here?
**A.** The inhibition was 4.79% (inactive).

**Q.** How did the inhibition turn out when `COc1ccc(Cl)cc1S(=O)(=O)N1CCC(O)(c2ccc(Cl)cc2)CC1` was run?
**A.** The inhibition was -4.67% (inactive).

**Q.** Which inhibition does the source give for `COc1ccc(S(=O)(=O)N2CCOC2CNC(=O)C(=O)NCc2ccncc2)cc1OC` (stereo not drawn) here?
**A.** Its inhibition is -7.02% (inactive).

**Q.** How did the inhibition turn out when `CCCn1c(C2CCCN2c2nc(-c3ccc(C)cc3)cs2)nc2cc(Cl)c(N3CCCCC3)cc21` (stereo not drawn) was run?
**A.** Its inhibition is 7.02% (inactive).

**Q.** How did the inhibition turn out when `O=C(Cc1csc(Nc2nc(=S)[nH]c3ccccc23)n1)NCCCN1CCN(c2cccc(Cl)c2)CC1` was run?
**A.** Its inhibition is 43.9% (active).

**Q.** `COc1cc(Cl)cc(C2NC(=O)NC(C)=C2C(=O)NCc2ccccc2)c1O` (stereo not drawn) was tested. Which inhibition did it give?
**A.** Its inhibition is -2.49% (inactive).

**Q.** With `Cc1ccc2sc(NNC(=O)c3ccc4c(c3)OCCO4)nc2c1C` as the molecule, how does the inhibition read?
**A.** The inhibition was 11.1% (inactive).

**Q.** For `Cc1ccc(-n2c(C)cc(/C=N/Nc3ccc([N+](=O)[O-])cn3)c2C)c(C)c1`, which inhibition is on record?
**A.** Its inhibition is 44.4% (active).

**Q.** `CC(C)Oc1c(Br)cc(Br)cc1/C=N/NC(N)=S` was tested. Which inhibition did it give?
**A.** The inhibition was 6.4% (inactive).

**Q.** Which inhibition does the source give for `CCOc1cc(/C=C/C(=O)OCC(=O)NCCN2C(=O)CSC2=O)ccc1OCC(C)C` here?
**A.** Its inhibition is 0.893% (inactive).

**Q.** Which inhibition does the source give for `Cc1ccc(C(=O)N/N=C\c2cc(Br)c(Br)o2)cn1` here?
**A.** The inhibition was -3.68% (inactive).
